Results as given in a collection of fitness landscapes (doi:10.1126/science.1257360).
Whole data set: some 140,000 sequences, median “enrichment ratio after two sorts for PhoP signalling” near 0, cut for the highest 2% near 11. For the sample, the highest values were picked, then their nearest neighbours and some sequences at random.

B1: PhoQ; a variant is named by its letters at X, in order, P23837 (parent)
chain: MKKLLRLFFPLSLRVRFLLATAAVVLVLSLAYGMVALIGYSVSFDKTTFRLLRGESNLFYTLAKWENNKLHVELPENIDKQSPTMTLIYDENGQLLWAQRDVPWLMKMIQPDWLKSNGFHEIEADVNDTSLLLSGDHSIQQQLQEVREDDDDAEMTHSVAVNVYPATSRMPKLTIVVVDTIPVELKSSYMVWSWFIYVLSANLLLVIPLLWVAAWWSLRPIEALAKEVRELEEHNRELLNPATTRELTSLVRNLNRLLKSERERYDKYRTTLTDLTHSLKTPLXXLQXXLRSLRSEKMSVSDAEPVMLEQISRISQQIGYYLHRASMRGGTLLSRELHPVAPLLDNLTSALNKVYQRKGVNISLDISPEISFVGEQNDFVEVMGNVLDNACKYCLEFVEISARQTDEHLYIVVEDDGPGIPLSKREVIFDRGQRVDTLRPGQGVGLAVAREITEQYEGKIVAGESMLGGARMEVIFGRQHSAPKDE

Variants of: B1
Experiment: enrichment ratio after two sorts for PhoP signalling (ratio (wild type AVST 3.29)); higher = more functional
Conditions: with PhoP (E. coli)

| Variant | enrichment ratio |
| --- | --- |
| IFMF | ≤ 0.25 |
| WNFI | ≤ 0.25 |
| ILYP | ≤ 0.25 |
| PDCM | ≤ 0.25 |
| SNMS | 12 |
| SNME | 14.4 |
| SNFE | ≤ 0.25 |
| SNMD | 1.49 |
| SNMG | 12.5 |
| GIVC | 4.3 |
| SNLW | 7.18 |
| SNHE | ≤ 0.25 |
| GNVG | 2.06 |
| SNMA | 7.05 |
| GNVC | 11.6 |
| SNMW | 3.59 |
| YALF | 3.8 |
| PCNL | ≤ 0.25 |
| QLCD | ≤ 0.25 |
| TKMD | 0.263 |
| FIAQ | ≤ 0.25 |
| FTMY | 4.04 |
| RWMS | ≤ 0.25 |
| GYMF | ≤ 0.25 |

| Variant | enrichment ratio |
| --- | --- |
| HEPH | ≤ 0.25 |
| GNMF | 15.2 |
| GIMF | 6.62 |
| SLMF | 2.69 |
| SNMF | 19.4 |
| SNCV | 14.2 |
| HEVN | ≤ 0.25 |
| HEPN | 18.8 |
| WQCV | ≤ 0.25 |
| SQCV | 6.68 |
| HEMF | ≤ 0.25 |
| EGYW | ≤ 0.25 |
| FYIV | ≤ 0.25 |
| VIWQ | ≤ 0.25 |
| NEFL | ≤ 0.25 |
| HMPY | ≤ 0.25 |
| RMDS | ≤ 0.25 |
| WDAC | ≤ 0.25 |
| ILVT | ≤ 0.25 |
| GQDA | ≤ 0.25 |
| SNLA | 6.53 |
| SNLS | 11.5 |
| SNYV | 0.433 |
| SNMR | 1.49 |

| Variant | enrichment ratio |
| --- | --- |
| TPLI | ≤ 0.25 |
| SNLT | 7.56 |
| SNMV | 18.5 |
| SNLI | 11.3 |
| SRLI | 6.88 |
| SNIV | 9.73 |
| SNVA | 6.33 |
| SNMI | 19.8 |
| PWPK | ≤ 0.25 |
| GTKI | ≤ 0.25 |
| MYMW | ≤ 0.25 |
| HSYK | ≤ 0.25 |
| GPQG | ≤ 0.25 |
| KMHW | ≤ 0.25 |
| GDTD | ≤ 0.25 |
| DSIT | ≤ 0.25 |
| NPMD | ≤ 0.25 |
| WFPK | ≤ 0.25 |
| QDRV | ≤ 0.25 |
| DPTF | ≤ 0.25 |
| PMYV | ≤ 0.25 |
| TTLQ | 10.7 |
| VTLQ | 11.3 |
| FTLQ | 6.79 |

| Variant | enrichment ratio |
| --- | --- |
| GYLQ | ≤ 0.25 |
| VYLQ | ≤ 0.25 |
| QPLQ | ≤ 0.25 |
| YTLQ | 12.8 |
| GTLQ | 15.2 |
| VFLQ | ≤ 0.25 |
| SQPR | ≤ 0.25 |
| IAGV | ≤ 0.25 |
| HKDW | ≤ 0.25 |
| GERY | ≤ 0.25 |
| SAVR | ≤ 0.25 |
| MMAP | ≤ 0.25 |
| RAVP | ≤ 0.25 |
| WSVY | ≤ 0.25 |
| STPW | ≤ 0.25 |
| RING | ≤ 0.25 |
| TING | 13.9 |
| KYNG | ≤ 0.25 |
| PLTG | ≤ 0.25 |
| WLTG | ≤ 0.25 |
| NING | ≤ 0.25 |
| SIGG | 6.86 |
| KYMG | ≤ 0.25 |
| SING | 13.7 |

| Variant | enrichment ratio |
| --- | --- |
| SIMG | 13.2 |
| SLTG | 12.5 |
| SLNG | 0.339 |
| DHDM | ≤ 0.25 |
| DCPT | ≤ 0.25 |
| ELTP | ≤ 0.25 |
| IKSW | ≤ 0.25 |
| GMDV | ≤ 0.25 |
| TNRI | ≤ 0.25 |
| SCYN | ≤ 0.25 |
| YRVE | ≤ 0.25 |
| SITG | 16.2 |
| SSTG | 12.4 |
| KYTG | ≤ 0.25 |
| STTG | 7.62 |
| SFTG | 5.29 |
| SQTG | 9.26 |
| LIWW | ≤ 0.25 |
| TSIP | ≤ 0.25 |
| IDFC | ≤ 0.25 |
| QELP | ≤ 0.25 |
| ADAS | ≤ 0.25 |
| KDAS | ≤ 0.25 |
| KSAS | ≤ 0.25 |

| Variant | enrichment ratio |
| --- | --- |
| CSAT | ≤ 0.25 |
| NGAS | 0.365 |
| TGAS | 14 |
| RGAS | ≤ 0.25 |
| CSAS | 36.6 |
| TDAS | 11.6 |
| PRQF | ≤ 0.25 |
| AFYG | ≤ 0.25 |
| EQHW | ≤ 0.25 |
| ESQM | ≤ 0.25 |
| WSTG | ≤ 0.25 |
| PICR | ≤ 0.25 |
| QESA | ≤ 0.25 |
| QESQ | ≤ 0.25 |
| MCSI | 12.5 |
| NESQ | ≤ 0.25 |
| MMSI | 8.62 |
| MCSK | ≤ 0.25 |
| TESQ | 22.8 |
| MESI | 12.5 |
| MQSI | ≤ 0.25 |
| NESA | ≤ 0.25 |
| TESA | 11.7 |
| QESI | 7.8 |

| Variant | enrichment ratio |
| --- | --- |
| HEMY | ≤ 0.25 |
| TSHA | 3 |
| IPQD | ≤ 0.25 |
| HTSR | ≤ 0.25 |
| FRDI | ≤ 0.25 |
| TEQS | 7.71 |
| GWCG | ≤ 0.25 |
| TLDG | ≤ 0.25 |
| PGHR | ≤ 0.25 |
| TESI | 13.5 |
| TESK | 6.64 |
| TESR | 6.55 |
| QGNK | ≤ 0.25 |
| RDYI | ≤ 0.25 |
| QMSV | 10.5 |
| NSGN | ≤ 0.25 |
| TTGN | 21.9 |
| LTGN | ≤ 0.25 |
| YTGN | ≤ 0.25 |
| TSGN | 14.9 |
| QPGN | ≤ 0.25 |
| THGN | ≤ 0.25 |
| FFGN | ≤ 0.25 |
| KCGN | ≤ 0.25 |

| Variant | enrichment ratio |
| --- | --- |
| QGGN | 14.7 |
| TGGN | 13.9 |
| KSGN | ≤ 0.25 |
| TNRW | ≤ 0.25 |
| LWKV | ≤ 0.25 |
| IVDK | ≤ 0.25 |
| EHTD | ≤ 0.25 |
| NKKA | ≤ 0.25 |
| MHGI | ≤ 0.25 |
| QKAH | ≤ 0.25 |
| KQVW | ≤ 0.25 |
| ECVR | ≤ 0.25 |
| KPPV | ≤ 0.25 |
| MMGN | ≤ 0.25 |
| MEGN | 10.8 |
| KAGN | ≤ 0.25 |
| MAGN | 13.5 |
| MCGN | 16.3 |
| NAGN | ≤ 0.25 |
| WWPI | ≤ 0.25 |
| DCFD | ≤ 0.25 |
| MIAA | 11.7 |
| MDYF | ≤ 0.25 |
| MELQ | 3.81 |

| Variant | enrichment ratio |
| --- | --- |
| MIYF | 24.3 |
| MIYI | 24.3 |
| MTYF | 7.02 |
| MIWI | 3.74 |
| MIAD | ≤ 0.25 |
| MKAA | ≤ 0.25 |
| MIFA | ≤ 0.25 |
| MILQ | 14 |
| MITA | ≤ 0.25 |
| KCES | ≤ 0.25 |
| FVYA | ≤ 0.25 |
| FGWI | ≤ 0.25 |
| LDYV | ≤ 0.25 |
| DLSC | ≤ 0.25 |
| IAQI | ≤ 0.25 |
| MIFC | ≤ 0.25 |
| MISK | ≤ 0.25 |
| MILA | 1.31 |
| MISC | 23 |
| MIYH | 7.94 |
| MIMF | 0.51 |
| MIGH | 18.2 |
| MIGF | 11.9 |
| MITH | ≤ 0.25 |

| Variant | enrichment ratio |
| --- | --- |
| MITI | 14.6 |
| MILY | 0.599 |
| MIHF | 3.77 |
| NIWL | ≤ 0.25 |
| WCMF | ≤ 0.25 |
| KFLW | ≤ 0.25 |
| SFFA | ≤ 0.25 |
| IEDQ | ≤ 0.25 |
| TAFY | 2.48 |
| RVSG | ≤ 0.25 |
| LAEY | ≤ 0.25 |
| GIVQ | 2.03 |
| MIAT | 12.1 |
| MIAQ | 14.7 |
| MILT | ≤ 0.25 |
| MFAQ | ≤ 0.25 |
| MITV | 17.2 |
| MIMV | ≤ 0.25 |
| MIFT | ≤ 0.25 |
| MIWV | ≤ 0.25 |
| MSAQ | 9.85 |
| HFIN | ≤ 0.25 |
| LDFC | ≤ 0.25 |
| MDHH | ≤ 0.25 |

| Variant | enrichment ratio |
| --- | --- |
| PDDC | ≤ 0.25 |
| IFMI | ≤ 0.25 |
| WEFI | ≤ 0.25 |
| STNC | ≤ 0.25 |
| KCNC | ≤ 0.25 |
| SLNC | ≤ 0.25 |
| NGNC | ≤ 0.25 |
| TCNC | 14.3 |
| KSNC | ≤ 0.25 |
| SHNC | 0.752 |
| SNNC | 18.6 |
| NHNC | ≤ 0.25 |
| TGNC | 61.8 |
| RGNC | ≤ 0.25 |
| THNC | 11.9 |
| SIFT | ≤ 0.25 |
| PGDY | ≤ 0.25 |
| QRCP | ≤ 0.25 |
| NMAF | ≤ 0.25 |
| QMGQ | ≤ 0.25 |
| QVAS | ≤ 0.25 |
| SKNA | ≤ 0.25 |
| DLFK | ≤ 0.25 |
| DATT | ≤ 0.25 |

| Variant | enrichment ratio |
| --- | --- |
| SHNF | 9.74 |
| TFNC | 2.85 |
| TANC | 12.1 |
| KANC | ≤ 0.25 |
| SHNQ | 0.892 |
| THNQ | 30.9 |
| KDNC | ≤ 0.25 |
| TDNC | 13.4 |
| IANC | ≤ 0.25 |
| YCNQ | ≤ 0.25 |
| FDNC | ≤ 0.25 |
| TFNQ | 13.4 |
| NHNQ | ≤ 0.25 |
| TNPA | ≤ 0.25 |
| VGFR | ≤ 0.25 |
| YITS | 0.602 |
| ECNN | ≤ 0.25 |
| KVKT | ≤ 0.25 |
| GNYR | ≤ 0.25 |
| DIML | ≤ 0.25 |
| AESL | 11.7 |
| MESL | 13.9 |
| MDSL | ≤ 0.25 |
| TESL | 12.5 |

| Variant | enrichment ratio |
| --- | --- |
| NESL | ≤ 0.25 |
| MMSL | 6.66 |
| QESL | 0.967 |
| AQSL | 7.47 |
| AHSL | 0.581 |
| RWWS | ≤ 0.25 |
| RAAP | ≤ 0.25 |
| FFQI | ≤ 0.25 |
| NMFS | ≤ 0.25 |
| AIQP | ≤ 0.25 |
| ERDH | ≤ 0.25 |
| FVNS | ≤ 0.25 |
| TVNY | ≤ 0.25 |
| TVNI | 12.6 |
| TVNW | ≤ 0.25 |
| PVNI | ≤ 0.25 |
| TVNS | 18.9 |
| WILF | ≤ 0.25 |
